# This is part of a sample that, as a whole, favours compounds with a hit. Of some 79,000 tested, about 15% had one in any assay. A number with no mark means an inactive call. Activity calls are given as the source filed them. No stated cut-off is given here; in the data, active means growth inhibition above about 70%; inactive means the rest.
# How the values were obtained:
# [1] = NCI Yeast Anticancer Drug Screen. Data for the rad50 strain (AID 155);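 further: 0% = growth of vehicle-only cultures of the same strain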; settings: S. cerevisiae rad50 strain growth inhibition; at 50.0 µM; active compounds read high
# Outline: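 Compounds were tested on a yeast strain with an engineered DNA damage repair alteration; the reported value is growth inhibition normalised to vehicle treatment.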
# [2] = NCI Yeast Anticancer Drug Screen. Data for the mec2-1 strain (AID 157); settings: S. cerevisiae mec2-1 strain, at 50.0 µM, active compounds read high
# Outline: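 Readout is yeast growth inhibition, normalised to vehicle-treated controls, in the mec2-1 strain exposed to compound.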
# [3] = NCI Yeast Anticancer Drug Screen. Data for the sgs1 mgt1 strain (AID 161);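 further: 0% = growth of cultures given vehicle only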; settings: S. cerevisiae sgs1 mgt1 strain, at 50.0 µM, active compounds read high
# Outline: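 Compounds are added to genetically altered yeast, and growth is compared with cultures given vehicle alone to give percent inhibition.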
# [4] = NCI Yeast Anticancer Drug Screen. Data for the cln2 rad14 strain (AID 165);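 further: 0% = growth equal to vehicle treated cultures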; settings: S. cerevisiae cln2 rad14 strain, at 50.0 µM, active compounds read high
# Outline: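 Relative to vehicle controls, growth inhibition of compound-treated cln2 rad14 yeast was recorded.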
# [5] = NCI Yeast Anticancer Drug Screen. Data for the bub3 strain (AID 167); settings: S. cerevisiae bub3 mutant strain, at 50.0 µM, active compounds read high
# Outline: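 Growth of a checkpoint-deficient yeast mutant is measured after compound exposure. Values represent inhibition relative to vehicle.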
# [6] = NCI Yeast Anticancer Drug Screen. Data for the mlh1 rad18 strain (AID 175); settings: S. cerevisiae mlh1 rad18 strain growth inhibition; at 50.0 µM; active compounds read high
# Outline: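 Test agents were incubated with a yeast strain of defined genotype (DNA damage repair defect). Inhibition of growth was derived by comparison with vehicle-exposed cultures.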
SMILES,growth inhibition [1],growth inhibition [2],growth inhibition [3],growth inhibition [4],growth inhibition [5],growth inhibition [6]
CCOC(=O)C(NC(=O)/C=C\C(=O)O)C(C)C (stereo not given),3.7%,22.1%,2.55%,23.9%,15.4%,35.2%
COC(=O)CC1(CC(=O)O)SCCS1,-13.6%,4.3%,11.5%,2.9%,13.5%,-8.25%
CCCC(NC(C)=O)C(=O)O (stereo not given),8.6%,2.75%,2.8%,-21.1%,1.15%,8%
CSc1nc(-c2ccccc2)c2c(n1)-c1ccccc1CC2,-4.95%,-6.1%,3.05%,-2.4%,17.9%,-2.35%
CCOC(=O)C(=O)N=Nc1nc2c(O)c3ccccc3c(O)c2s1,78.2% (active),87.8% (active),83% (active),45.8%,89.2% (active),58.5%
O=C1C2=C(Nc3ccccc3N2)OC1c1ccccc1Cl (stereo not given),-0.95%,-11.7%,-22.1%,6.7%,-21.8%,4%
CC(CS(C)(=O)=O)S(=O)(=O)O (stereo not given),-6.25%,-20.4%,-1.35%,-0.3%,-14.7%,-5.85%
O=[N+]([O-])c1ccc(N=CNc2ccc([N+](=O)[O-])cc2)cc1,-15.9%,-13.1%,-1.5%,-12%,17.1%,-6.65%
O=[N+]([O-])c1cc([N+](=O)[O-])c2ccccc2c1NS(=O)(=O)c1ccc(Br)cc1,7.35%,18.9%,36.4%,0.7%,36%,70.5% (active)
COc1cc2cc(-c3ccccn3)nc(N)c2cc1OC,29.2%,9.35%,39.5%,2.55%,-1.5%,9.95%
CC(=O)N1CCCCCC1=O,-30.3%,-16.9%,25.4%,-7.55%,1.95%,-26.8%
CC(C(O)C(F)(F)F)[N+](C)(C)C (stereo not given),34.8%,5.85%,1.8%,-13.8%,10.1%,28%
COc1cc2c(c(C3(O)C(=O)N(C)c4ccccc43)c1OC)OCO2 (stereo not given),1.95%,-12.4%,12.8%,-53.1%,-52.6%,4.9%
O=C1CCN2CCC(=O)c3c(Cl)ccc1c32,8.05%,13.3%,8.5%,13.8%,14.1%,16.9%
CCCC(CCO)(CCO)c1ccccc1,16.6%,-30.4%,-9.65%,10.9%,8.1%,-5.7%
O=C1CN(c2ccccc2)C(=O)CN1/N=C/c1ccc[nH]1,-27.4%,-7.55%,-4.9%,-21.4%,-7.7%,-13.4%
ClCCOCOc1ccc2ccccc2c1,29.6%,23.9%,43.6%,16.7%,26.6%,26.9%
CC(Nc1ccc(Cl)c(Cl)c1)C1CCOC1=O (stereo not given),85.5% (active),97% (active),94.8% (active),80% (active),94.8% (active),95.5% (active)
N#CCCN(C1=NN(C(=O)CC(=O)Nc2ccccc2Cl)C(c2ccccc2)C1)c1ccc(Cl)cc1 (stereo not given),28.4%,19.1%,-10.1%,25.9%,16.1%,3.95%
COc1ccccc1N1C(=O)C2C3c4ccccc4C(OC(C)=O)(c4ccccc43)C2C1=O (stereo not given),-19.8%,-13.6%,4.25%,3.4%,-14.8%,12.9%

# Source: PubChem BioAssay (NCI)
